Design in all cases: scale not given: direction of the effect not stated beside the values
Experiment [1] concerns the target Protein translocase subunit SecA (Escherichia coli (strain K12)) (UniProt P10408). Kind of experiment: Assay to Identify E. coli SecA ATPase Inhibitors. The experiment is classed as functional. Particulars: 30 µM.
In experiment [2] the target is T1, Ubiquitin-activating enzyme e1, putative (Leishmania donovani (strain BPK282A1)) (UniProt E9BSI1).
T1 sequence (whole entry): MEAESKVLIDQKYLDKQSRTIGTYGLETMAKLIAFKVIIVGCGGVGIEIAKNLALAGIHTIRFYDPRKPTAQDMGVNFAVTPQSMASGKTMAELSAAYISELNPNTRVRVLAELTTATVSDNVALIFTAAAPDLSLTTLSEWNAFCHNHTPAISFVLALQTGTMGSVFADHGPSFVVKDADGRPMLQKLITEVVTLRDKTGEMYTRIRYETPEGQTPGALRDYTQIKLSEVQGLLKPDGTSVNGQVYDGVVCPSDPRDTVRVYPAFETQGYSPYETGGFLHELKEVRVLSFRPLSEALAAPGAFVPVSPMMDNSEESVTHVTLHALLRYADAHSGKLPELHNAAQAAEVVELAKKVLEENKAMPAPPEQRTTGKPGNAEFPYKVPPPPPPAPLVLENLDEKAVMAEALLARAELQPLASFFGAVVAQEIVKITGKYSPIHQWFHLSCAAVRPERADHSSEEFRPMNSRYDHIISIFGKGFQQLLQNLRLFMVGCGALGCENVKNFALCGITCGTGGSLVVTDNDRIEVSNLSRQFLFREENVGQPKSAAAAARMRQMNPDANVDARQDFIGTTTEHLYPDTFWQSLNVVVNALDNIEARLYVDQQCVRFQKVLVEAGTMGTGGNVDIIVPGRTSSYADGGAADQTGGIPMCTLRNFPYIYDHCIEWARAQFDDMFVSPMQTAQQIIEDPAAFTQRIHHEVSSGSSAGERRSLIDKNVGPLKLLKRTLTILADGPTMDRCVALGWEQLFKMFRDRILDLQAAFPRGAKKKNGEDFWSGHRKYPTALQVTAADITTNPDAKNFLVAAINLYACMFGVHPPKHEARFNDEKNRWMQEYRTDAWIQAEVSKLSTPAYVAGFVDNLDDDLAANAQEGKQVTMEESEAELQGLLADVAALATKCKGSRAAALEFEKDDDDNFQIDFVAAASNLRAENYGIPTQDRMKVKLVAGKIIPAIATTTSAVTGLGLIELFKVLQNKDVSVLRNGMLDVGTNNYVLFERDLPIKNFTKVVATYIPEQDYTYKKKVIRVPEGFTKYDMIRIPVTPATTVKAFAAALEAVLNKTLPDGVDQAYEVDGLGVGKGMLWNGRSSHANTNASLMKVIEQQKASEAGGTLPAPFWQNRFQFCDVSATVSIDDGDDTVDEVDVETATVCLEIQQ
As to the kind of experiment: Leishmania donovani Ubiquitin Activating Enzyme (LdE1). The experiment is classed as functional. As to conditions: 30 µM.

The target of experiment [3] is AMP-activated protein kinase, AMPK (Homo sapiens) (UniProt P54646+O43741+P54619+Q9UGJ0+Q9Y478+Q13131+Q9UGI9). As to the kind of experiment: AMP-dependent Kinase enzyme assay. An in vitro enzyme assay that detects ADP turnover that is directly proportional to AMPK activity. This uses naive AMPK that is activated during the assay with MK-8722. The experiment is classed as functional. As to conditions: 30 µM.

The target in experiment [4] is Sialic acid-binding Ig-like lectin 9 (Homo sapiens) (UniProt Q9Y336). Kind of experiment: Hs-Siglec9 ALPHAscreen SOP 20170721. Particulars: 10 µM. For orientation: Alpha assays give light when donor and acceptor beads are brought close together.
A further experiment relates to Trypanosoma cruzi. As to the kind of experiment: Trypanosoma cruzi phosphomannomutase and mannose-1-phosphate guanylyltransferase assay. The format is functional. As to conditions: 10 µM.
Experiment [5] addresses T2, Arginase-2, mitochondrial (Homo sapiens) (UniProt P78540).
T2 sequence (whole entry): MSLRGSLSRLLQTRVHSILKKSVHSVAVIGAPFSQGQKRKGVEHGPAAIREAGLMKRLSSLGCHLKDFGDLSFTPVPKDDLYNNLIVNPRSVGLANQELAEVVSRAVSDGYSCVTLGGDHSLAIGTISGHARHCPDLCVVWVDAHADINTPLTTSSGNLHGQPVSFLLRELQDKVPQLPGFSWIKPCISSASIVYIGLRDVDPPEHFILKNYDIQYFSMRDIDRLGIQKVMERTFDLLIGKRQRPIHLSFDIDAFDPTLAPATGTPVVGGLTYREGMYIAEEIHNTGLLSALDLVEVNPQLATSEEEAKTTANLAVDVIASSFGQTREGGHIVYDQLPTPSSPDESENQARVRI
Kind of experiment: in vitro enzyme assay to detect the production of urea directly proportional to the activity of Arginase II. Note: in the data most compounds retested in dose-response had high values. As to conditions: 33.3 µM. The format is functional.

In experiment [6] the target is T3, Proteasome subunit beta (Trypanosoma cruzi) (UniProt O96673).
T3 sequence (whole entry): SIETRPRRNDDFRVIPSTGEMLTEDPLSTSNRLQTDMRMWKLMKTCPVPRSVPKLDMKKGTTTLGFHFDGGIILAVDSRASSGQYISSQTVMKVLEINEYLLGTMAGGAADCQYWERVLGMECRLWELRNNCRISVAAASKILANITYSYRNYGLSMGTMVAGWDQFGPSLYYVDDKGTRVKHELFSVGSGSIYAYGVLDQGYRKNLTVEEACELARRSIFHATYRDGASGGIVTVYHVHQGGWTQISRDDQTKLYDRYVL
As to the kind of experiment: Trypanosoma cruzi proteasome chymotrypsin-like activity (TcProtChymo) assay. Note: in the data most compounds retested in dose-response had high values. The format is functional. Particulars: 9.37 µM.

For the next experiment, the species on record is Homo sapiens. As to the kind of experiment: To identify inhibition of the IFN signalling (Jak-Stat) pathway via expression of an eGFP reporter gene under the control of an IFN-stimulated response element (ISRE) containing MxA promoter. The format is functional. Particulars: 30 µM.
For experiment [7], the target named is T4, Tyrosyl-tRNA synthetase, putative (Trypanosoma cruzi (strain CL Brener)) (UniProt Q4DSP6).
T4 sequence (whole entry): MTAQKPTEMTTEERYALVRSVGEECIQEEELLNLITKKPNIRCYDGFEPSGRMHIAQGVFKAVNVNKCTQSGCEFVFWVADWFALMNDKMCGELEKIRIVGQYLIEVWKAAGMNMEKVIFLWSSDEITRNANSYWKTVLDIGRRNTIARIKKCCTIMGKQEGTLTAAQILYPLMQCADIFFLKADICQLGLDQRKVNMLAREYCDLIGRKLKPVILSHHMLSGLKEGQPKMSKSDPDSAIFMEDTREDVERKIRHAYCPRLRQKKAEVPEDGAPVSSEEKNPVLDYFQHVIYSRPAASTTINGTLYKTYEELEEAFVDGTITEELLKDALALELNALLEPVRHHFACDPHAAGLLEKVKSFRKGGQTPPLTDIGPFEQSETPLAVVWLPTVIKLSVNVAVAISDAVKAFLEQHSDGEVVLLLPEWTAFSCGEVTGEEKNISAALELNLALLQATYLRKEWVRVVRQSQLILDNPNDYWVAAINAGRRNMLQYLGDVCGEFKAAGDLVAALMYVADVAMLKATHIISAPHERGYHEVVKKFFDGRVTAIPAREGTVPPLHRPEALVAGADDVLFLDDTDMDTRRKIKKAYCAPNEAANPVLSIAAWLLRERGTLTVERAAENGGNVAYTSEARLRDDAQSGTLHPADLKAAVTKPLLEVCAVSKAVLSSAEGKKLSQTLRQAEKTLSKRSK
As to the kind of experiment: Trypanosoma cruzi tyrosyl tRNA synthetase (TcYRS) _High Tyrosine SOP. Note: in the data most compounds retested in dose-response had high values. The format is functional. As to conditions: 30 µM.

The target of experiment [8] is T4, Tyrosyl-tRNA synthetase, putative (Trypanosoma cruzi (strain CL Brener)). Kind of experiment: Trypanosoma cruzi tyrosyl tRNA synthetase (TcYRS) SOP. As to conditions: 30 µM. The experiment is classed as functional.
Experiment [9] concerns the target Chromo domain-containing protein 1 (Saccharomyces cerevisiae (strain ATCC 204508 / S288c) (Baker's yeast)) (UniProt P32657). As to the kind of experiment: ScCHD-1 Enzyme Inhibition Assay. Note: in the data most compounds retested in dose-response had high values. The experiment is classed as functional. Particulars: 30 µM.

For some of these results: Potency and affinity values are given separately.

Chain of Chromo domain-containing protein 1 (Saccharomyces cerevisiae (strain ATCC 204508 / S288c) (Baker's yeast)) (P32657 whole entry, the tested form may be a part): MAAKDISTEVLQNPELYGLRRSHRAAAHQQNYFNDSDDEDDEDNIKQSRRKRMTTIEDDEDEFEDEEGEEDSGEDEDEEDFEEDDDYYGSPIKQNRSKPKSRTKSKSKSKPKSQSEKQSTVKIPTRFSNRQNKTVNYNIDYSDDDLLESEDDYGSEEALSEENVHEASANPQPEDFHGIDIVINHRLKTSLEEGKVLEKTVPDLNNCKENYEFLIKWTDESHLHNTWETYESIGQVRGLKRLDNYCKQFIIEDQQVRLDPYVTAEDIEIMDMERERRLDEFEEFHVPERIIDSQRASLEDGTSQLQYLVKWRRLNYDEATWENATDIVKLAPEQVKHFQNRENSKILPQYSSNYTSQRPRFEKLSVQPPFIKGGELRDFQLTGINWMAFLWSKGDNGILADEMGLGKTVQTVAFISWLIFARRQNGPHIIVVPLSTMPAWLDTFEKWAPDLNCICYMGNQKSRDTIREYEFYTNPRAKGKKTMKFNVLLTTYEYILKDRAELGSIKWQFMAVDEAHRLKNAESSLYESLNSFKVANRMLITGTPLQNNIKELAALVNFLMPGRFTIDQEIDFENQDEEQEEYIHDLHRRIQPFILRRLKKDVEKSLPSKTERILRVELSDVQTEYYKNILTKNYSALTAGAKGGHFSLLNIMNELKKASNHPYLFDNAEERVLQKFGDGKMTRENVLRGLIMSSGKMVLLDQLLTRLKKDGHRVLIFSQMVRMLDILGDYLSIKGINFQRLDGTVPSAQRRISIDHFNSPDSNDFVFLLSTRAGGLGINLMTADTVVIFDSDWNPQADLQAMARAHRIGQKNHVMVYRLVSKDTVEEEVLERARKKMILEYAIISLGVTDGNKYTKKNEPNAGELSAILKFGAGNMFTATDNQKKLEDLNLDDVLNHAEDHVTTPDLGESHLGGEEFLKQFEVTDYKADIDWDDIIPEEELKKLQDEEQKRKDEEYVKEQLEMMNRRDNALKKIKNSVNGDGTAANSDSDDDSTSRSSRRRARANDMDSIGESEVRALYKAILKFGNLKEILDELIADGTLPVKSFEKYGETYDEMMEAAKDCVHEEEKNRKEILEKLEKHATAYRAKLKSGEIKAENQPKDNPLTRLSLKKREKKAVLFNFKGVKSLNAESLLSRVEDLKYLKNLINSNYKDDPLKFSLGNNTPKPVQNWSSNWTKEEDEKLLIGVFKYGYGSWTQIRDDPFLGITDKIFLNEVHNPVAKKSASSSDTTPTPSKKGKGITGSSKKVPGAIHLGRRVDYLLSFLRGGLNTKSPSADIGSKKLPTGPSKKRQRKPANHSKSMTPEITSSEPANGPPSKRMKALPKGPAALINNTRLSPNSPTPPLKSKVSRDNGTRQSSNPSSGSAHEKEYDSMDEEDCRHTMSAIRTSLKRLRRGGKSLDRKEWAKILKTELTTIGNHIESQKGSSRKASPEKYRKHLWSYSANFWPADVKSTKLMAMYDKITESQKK
Chain of Protein translocase subunit SecA (Escherichia coli (strain K12)) (P10408 whole entry): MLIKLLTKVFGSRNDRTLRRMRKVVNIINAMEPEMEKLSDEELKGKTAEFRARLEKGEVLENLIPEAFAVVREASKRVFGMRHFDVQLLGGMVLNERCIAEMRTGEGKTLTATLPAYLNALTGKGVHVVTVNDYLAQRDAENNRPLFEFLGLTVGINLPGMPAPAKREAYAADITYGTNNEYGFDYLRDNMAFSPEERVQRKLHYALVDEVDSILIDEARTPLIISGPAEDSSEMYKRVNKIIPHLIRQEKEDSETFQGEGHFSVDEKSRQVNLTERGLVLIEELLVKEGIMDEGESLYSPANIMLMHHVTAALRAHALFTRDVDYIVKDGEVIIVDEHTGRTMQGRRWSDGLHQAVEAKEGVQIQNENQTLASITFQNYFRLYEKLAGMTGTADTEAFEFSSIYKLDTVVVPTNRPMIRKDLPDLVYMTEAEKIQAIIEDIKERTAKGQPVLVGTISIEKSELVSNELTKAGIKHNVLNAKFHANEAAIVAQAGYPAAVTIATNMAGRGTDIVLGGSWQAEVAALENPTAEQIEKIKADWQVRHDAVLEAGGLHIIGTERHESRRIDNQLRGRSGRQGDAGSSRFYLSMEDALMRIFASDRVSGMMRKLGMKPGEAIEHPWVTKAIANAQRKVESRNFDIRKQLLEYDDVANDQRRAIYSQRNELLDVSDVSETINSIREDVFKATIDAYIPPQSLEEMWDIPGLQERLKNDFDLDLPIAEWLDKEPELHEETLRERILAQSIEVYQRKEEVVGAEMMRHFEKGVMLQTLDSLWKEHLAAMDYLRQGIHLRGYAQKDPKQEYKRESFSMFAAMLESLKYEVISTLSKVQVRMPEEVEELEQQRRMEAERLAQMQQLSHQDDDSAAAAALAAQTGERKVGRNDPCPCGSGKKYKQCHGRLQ
Chain of Sialic acid-binding Ig-like lectin 9 (Homo sapiens) (Q9Y336 whole entry): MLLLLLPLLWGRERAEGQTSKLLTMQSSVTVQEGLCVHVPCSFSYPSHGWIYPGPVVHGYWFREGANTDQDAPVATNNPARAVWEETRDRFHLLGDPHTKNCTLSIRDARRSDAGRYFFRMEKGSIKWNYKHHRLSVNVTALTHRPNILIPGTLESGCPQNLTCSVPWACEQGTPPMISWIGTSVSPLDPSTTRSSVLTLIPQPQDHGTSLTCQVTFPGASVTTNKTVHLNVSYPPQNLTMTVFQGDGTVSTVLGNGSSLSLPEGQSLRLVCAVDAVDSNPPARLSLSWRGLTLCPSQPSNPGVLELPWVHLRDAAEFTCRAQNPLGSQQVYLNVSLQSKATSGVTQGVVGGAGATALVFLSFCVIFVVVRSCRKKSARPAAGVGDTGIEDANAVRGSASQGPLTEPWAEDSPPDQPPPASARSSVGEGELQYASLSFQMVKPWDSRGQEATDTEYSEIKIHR

As to `CCc1n[nH]c(C2CN(C(=O)c3cnc[nH]3)CCO2)n1` (stereo unspecified), the Percent Effect is -4.08% in experiment [1]; 7.79% in [2]; 7.86% in [3]; 7.55% in [4]; 0.686% in the experiment on Trypanosoma cruzi; 4.84% in experiment [5]. In addition, the Percent Effect in [6] is 9.62%; in the experiment filed under Homo sapiens, 1.28%; in [7], 2.86%; in experiment [8] it was -11.8%; in [9], -9.8%.
With `O=S(=O)(Cc1ccccc1)NCc1ccco1`, the Percent Effect in experiment [1] is -2.2%; in experiment [2], -1.39%; in experiment [3], 13.3%; in [4], 0.175%; in the experiment with Trypanosoma cruzi, 0.68%; in experiment [5], 0%. Moreover, the Percent Effect in [6] was -1.4%; in the experiment filed under Homo sapiens it was 6.12%; in experiment [7] it was 3.16%; in experiment [8], 2.56%; in experiment [9], 0.387%.
For `CCO[C@H]1CO[C@@]2(CCCN(Cc3nc(C)cs3)C2)C1`, the Percent Effect is -0.479% in experiment [1]; 16.4% in [2]; -4.62% in [3]; 9.84% in [4]; 3.17% with Trypanosoma cruzi; -2.4% in [5]. Besides, the Percent Effect in [6] is 7.79%; in the experiment filed under Homo sapiens, -0.894%; in experiment [7], 8.33%; in [8], 18.5%; in experiment [9], -4.88%.
In the case of `Cc1cc2c(=O)n3c(nc2s1)CCN(C(=O)c1ccncc1)CC3`, the Percent Effect in experiment [1] was 0.412%; in experiment [2], 1.35%; in experiment [3], 20.6%; in [4] it was 7.55%; in the experiment on Trypanosoma cruzi it was -4.74%; in [5] it was 3.02%. The Percent Effect in [6] is 9.98%; in the experiment listed under Homo sapiens, 0.756%; in [7] it was 2.15%; in [8], 6.49%; in [9], -4.17%.
In the case of `CN1CCOC(CN(C(=O)Cc2ccccc2F)c2nccs2)C1` (stereo unspecified), the Percent Effect is -1.47% in [1]; 0% in experiment [2]; -3.71% in [3]; 11.3% in [4]; 8.82% in the experiment with Trypanosoma cruzi; -2.03% in experiment [5]. Also, the Percent Effect was -0.539% in [6]; 1.86% in the experiment filed under Homo sapiens; 1.98% in experiment [7]; 6.1% in experiment [8]; 5.97% in experiment [9].
`O=C(C1CCCc2[nH]ncc21)N1CCCCCC1` (stereo unspecified): the Percent Effect in experiment [1] is -3.72%; in experiment [2], 5.41%; in experiment [3], -4.75%; in experiment [4] it was 2.71%; in the experiment on Trypanosoma cruzi, -2.64%; in [5] it was -1.24%. Also, the Percent Effect in experiment [6] was 11.2%; in the experiment listed under Homo sapiens, 0.454%; in experiment [7], 2.15%; in experiment [8], 6.17%; in experiment [9] it was -3.22%.
With `Cc1scc(C(=O)N2CCC3(CC(=O)NC3=O)C2)c1-c1ccccc1` (stereo unspecified), the Percent Effect is -2.27% in experiment [1]; 5.41% in experiment [2]; 3.06% in [3]; 1.45% in experiment [4]; 1.35% with Trypanosoma cruzi; 2.86% in [5]. Moreover, the Percent Effect in [6] was 12.2%; in the experiment listed under Homo sapiens, 0.902%; in experiment [7] it was 8.99%; in [8], 9.76%; in [9], -5.21%.
On to `Cc1cccc(OCCC(=O)NCC(C)(C)C(N)=O)c1`, for which the Percent Effect is -3.42% in experiment [1]; 10.5% in experiment [2]; 1.54% in experiment [3]; 16.5% in experiment [4]; 1.13% in the experiment with Trypanosoma cruzi; 2.68% in [5]. For the same molecule, the Percent Effect in experiment [6] was 8.19%; in the experiment filed under Homo sapiens it was -23.5%; in [7], 4.41%; in [8] it was -41.5%; in experiment [9], -10.8%.
With `O[C@H]1[C@H](n2cc(-c3ccccc3)nn2)c2ccccc2C12CCNCC2`, the Percent Effect in experiment [1] is -1.97%; in [2], 6.94%; in experiment [3], -7.62%; in [4], 0.48%; in the experiment with Trypanosoma cruzi it was 1.65%; in experiment [5] it was -1.77%. Besides, the Percent Effect in [6] is 10.2%; in the experiment filed under Homo sapiens it was 12.5%; in [7], 5.26%; in [8] it was 15.4%; in experiment [9], -2.48%.
For `Cc1cc(-c2cnc(NCc3cccnc3)nc2C(C)C)on1`, the Percent Effect in experiment [1] was -6.62%; in experiment [2], 2.67%; in experiment [3], 40.6%; in experiment [4], -1.45%; in the experiment with Trypanosoma cruzi it was -3.74%; in experiment [5] it was -2.1%. The Percent Effect in experiment [6] was 3.79%; in the experiment listed under Homo sapiens, 56.7%; in [7], 1.06%; in [8], 1.28%; in [9] it was -1.52%.
As to `Nc1nc2c(c(=O)[nH]1)CCN(C(=O)c1cccc3nccnc13)C2`, the Percent Effect was -2.43% in experiment [1]; 10.4% in experiment [2]; -11.5% in experiment [3]; 9.88% in [4]; 2.46% with Trypanosoma cruzi; -12.4% in experiment [5]. For the same molecule, the Percent Effect is 20.6% in experiment [6]; -5.63% in the experiment listed under Homo sapiens; 4.3% in [7]; 8.64% in experiment [8]; -0.6% in experiment [9].
